Experimental data reported in the supplement of paper PMC6555819.

Tests used:
Assay in all cases: PBM binding z-score (relative to random genomic background probes); higher = stronger binding; sequences stand for … in GC…GCGATTGACAGCGTAGAATGAAGG
[1] = test system: FXR:RXRa (NR concentration 270 nM, RXRa partner concentration 90 nM)
Outline: (§1)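 Antibodies against each partner of ligand-free nuclear receptor dimers (one per run) detected binding on custom Agilent 4×180K protein-binding microarrays after 1 h incubation. The double-stranded probes had 34-nt variable regions carrying direct-repeat seeds, single-nucleotide variants, half-site ablations and random human genomic background sequences. Binding z-scores, from regression-normalized fluorescence, use the random background probes as reference.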

[2] = test system: LXRa:RXRa (NR concentration 270 nM, RXRa partner concentration 90 nM)
Outline: as §1

[3] = test system: LXRa homodimer (NR concentration 270 nM)
Outline: as §1

[4] = test system: LXRb:RXRa (NR concentration 270 nM, RXRa partner concentration 90 nM)
Outline: as §1

[5] = test system: LXRb homodimer (NR concentration 270 nM)
Outline: as §1

[6] = test system: PPARa:RXRa (NR concentration 270 nM, RXRa partner concentration 90 nM)
Outline: as §1

[7] = test system: PPARg:RXRa (NR concentration 180 nM, RXRa partner concentration 90 nM)
Outline: as §1

[8] = test system: PPARg:RXRa 270nM:90nM, anti-RXR (NR concentration 270 nM, RXRa partner concentration 90 nM)
Outline: as §1

[9] = test system: PPARg:RXRa 30nM:10nM, anti-RXR (NR concentration 30 nM, RXRa partner concentration 10 nM)
Outline: as §1

[10] = test system: PPARg:RXRa 90nM:30nM, anti-RXR (NR concentration 90 nM, RXRa partner concentration 30 nM)
Outline: as §1

[11] = test system: PPARg:RXRa DBDmut IVT, anti-RXR (DBD mutation: RXRa K156A/R161A, NR concentration 270 nM, RXRa partner concentration 90 nM)
Outline: as §1

[12] = test system: PPARg:RXRa IVT, anti-PPARg (NR concentration 270 nM, RXRa partner concentration 90 nM)
Outline: as §1

[13] = test system: PPARg DBDmut:RXRa IVT, anti-PPARg (DBD mutation: PPARg1 K132A/R137A, NR concentration 270 nM, RXRa partner concentration 90 nM)
Outline: as §1

[14] = test system: PPARg DBDmut IVT, anti-PPARg (DBD mutation: PPARg1 K132A/R137A, NR concentration 270 nM)
Outline: as §1

[15] = test system: PPARg homodimer (NR concentration 180 nM)
Outline: as §1

[16] = test system: PXR:RXRa (NR concentration 270 nM, RXRa partner concentration 90 nM)
Outline: as §1

[17] = test system: PXR homodimer (NR concentration 270 nM)
Outline: as §1

[18] = test system: RARa:RXR (NR concentration 270 nM, RXRa partner concentration 90 nM)
Outline: as §1

[19] = test system: RARa homodimer (NR concentration 270 nM)
Outline: as §1

[20] = test system: RARb:RXRa (NR concentration 270 nM, RXRa partner concentration 90 nM)
Outline: as §1

Sequence | PBM binding z-score [1] | PBM binding z-score [2] | PBM binding z-score [3] | PBM binding z-score [4] | PBM binding z-score [5] | PBM binding z-score [6] | PBM binding z-score [7] | PBM binding z-score [8] | PBM binding z-score [9] | PBM binding z-score [10] | PBM binding z-score [11] | PBM binding z-score [12] | PBM binding z-score [13] | PBM binding z-score [14] | PBM binding z-score [15] | PBM binding z-score [16] | PBM binding z-score [17] | PBM binding z-score [18] | PBM binding z-score [19] | PBM binding z-score [20]
CCTACTGGGCCAAGGTCATTGAGCAGTCAAAGCA | 3.17 | 3.17 | 0.657 | 2.72 | -0.573 | 4.19 | 4.27 | 4.54 | 1.77 | 3.8 | 3.78 | 4.64 | 0.0966 | 0.249 | 1.29 | 3.5 | 1.2 | 3.64 | -0.199 | 3.21
ACTCGGAGGACAAACGTCAGAGCTACGCCAGTGA | -0.117 | -0.418 | -0.482 | -0.769 | -0.602 | -0.386 | 0.904 | 0.765 | -0.389 | 0.589 | -0.0796 | -0.507 | -0.617 | -0.00127 | -0.209 | -0.77 | -0.0928 | -0.299 | -0.122 | 0.951
CCTTACGGGTCAGGGTTATAGCACGGGTGGTACG | 3.45 | 2.22 | -0.256 | 1.95 | -0.0988 | 3.9 | 2.72 | 3.18 | 0.621 | 1.96 | 0.748 | 2.22 | -0.0775 | -0.847 | 1.81 | 2.25 | -0.00485 | 3.06 | 0.308 | 3.41
GCTGCTAGGTCAACTGATGGTGAGCTAAAGCTCG | 4.47 | 2.63 | -0.169 | 1.71 | -0.179 | 3.57 | 2.57 | 3.02 | 0.564 | 2.06 | 5.09 | 4.15 | -0.747 | -0.586 | 1.16 | 1.22 | -0.899 | 2.11 | -0.283 | 4.28
CGTCAAAGTTCAAGGCAACGTAACAGAAAGCAGC | 5.83 | 5.32 | 2.35 | 2.97 | 0.47 | 4.47 | 3.88 | 4.87 | 1.54 | 3.53 | 0.106 | 1.35 | -0.0637 | 0.203 | 2.24 | 3.56 | 1.41 | 2.87 | 0.477 | 4.98
CCTACTGGGCCATGAAAGGTCATTGATTCAGTGA | 3.25 | 4.74 | 4.74 | 3.86 | 0.00492 | 4.16 | 2.9 | 4.17 | 1.44 | 3.24 | 4.45 | 4.58 | 0.322 | 0.328 | 3.71 | 5.2 | 1.71 | 5.37 | 1.41 | 3.62
ATCGAAAGGTCGAGGAGGTGAGTATACACCGTTT | 4.46 | 3.42 | -0.194 | 2.55 | 0.629 | 4.26 | 2.8 | 3.19 | 0.595 | 2.06 | 0.255 | 1.9 | 1.49 | 0.557 | 1.47 | 2.86 | 0.184 | 3.41 | 0.666 | 3.94
TAGCCTAGGTCATTCAGGGGGCAGTATAGAAAGC | 5.76 | 4.78 | 2.16 | 5.66 | 11 | 4.6 | 3.97 | 4.6 | 1.89 | 3.53 | 2.78 | 4.86 | 5.63 | 7.07 | 4.21 | 4.22 | 1.22 | 5.41 | 0.982 | 4.45
CGTCCAAGGTCACCAGGTCAGTGAAAGCGACGTG | 7.52 | 5.47 | 1.42 | 4.08 | 0.282 | 6.01 | 7.61 | 6.88 | 3.48 | 5.87 | 4.53 | 5.56 | 0.432 | -0.2 | 5.06 | 5.13 | 1.21 | 6.39 | 2.58 | 5.42
CTTAGTTGGTCAAGGTCACACACGCTATAGGTAC | 4.69 | 4.17 | 2.15 | 4.03 | 1.14 | 4.51 | 4.28 | 4.71 | 2.33 | 3.77 | 4 | 4.92 | 0.864 | 1.4 | 2.76 | 4.35 | 2.79 | 4.4 | 2.07 | 4.35
ATATGTGGGTTATCGGGTCATTCAGTTTGCGCAT | 3.03 | 2.75 | 1.74 | 3.53 | 1.8 | 4.86 | 6.89 | 5.78 | 3.08 | 5.43 | 7.02 | 7.14 | 3.15 | 3.66 | 3.07 | 3.93 | 7.1 | 3.81 | 2.31 | 2.42
CAGCCTAGTTCAGGGCCAGTATAGGAGGAACGTT | 0.0528 | -0.124 | -0.0841 | -0.218 | -0.532 | -0.241 | -0.041 | -0.6 | -0.567 | -0.509 | -0.416 | -0.592 | -0.87 | -0.941 | -0.37 | -0.0793 | 0.431 | -0.13 | -0.131 | 1.05
GCTAGTTTGTCAGTAAAAGGTCACACACCGGTCG | 3.28 | 4.33 | 4.39 | 4.2 | 1.2 | 4.42 | 3.19 | 5.47 | 3.23 | 5.43 | 0.319 | 2.75 | 0.759 | 0.562 | 4.4 | 4.95 | 1.22 | 5.77 | 2.54 | 4.12
CCTACAGGGCCAAAGGTCATTGATTCCAATGCTC | 5.3 | 5.24 | 4.04 | 4.71 | 0.781 | 5.51 | 8.97 | 8.45 | 8.14 | 9.99 | 0.88 | 4.29 | 0.0481 | -0.141 | 5.51 | 5.66 | 2.27 | – | 2.39 | 4.63
CAAACTAGGTCACAGAGGTCGAAGTCCGTGCGTA | 4.92 | 4.23 | 1.74 | 3.62 | 0.575 | 5.48 | 9 | 6.93 | 5.15 | 7.32 | 8.27 | 8.42 | 2.27 | 0.791 | 2.22 | 4.41 | 3.65 | – | 0.511 | 4.35
CCTGCTAGGTCAATGGTCAGCTCAAGCAGCTCGC | 3.28 | 2.16 | -0.232 | 1.42 | 0.134 | 3.19 | 4.54 | 5.03 | 2.8 | 5.14 | 4.38 | 4.13 | 2.6 | -0.398 | 1.12 | 0.974 | -0.482 | 1.88 | -0.428 | 3.79
ATCGAAAGGTCGTGAGGTGTGTATACAGAAAGGC | 5.39 | 4.05 | 0.0507 | 3.03 | 0.423 | 4.94 | 3.6 | 3.97 | 1.61 | 2.81 | 0.0315 | 2.26 | 1.54 | 0.468 | 2.59 | 3.12 | -0.215 | – | 0.71 | 3.97
CCTTACGGGTCAAGGTAATAGCACGGGTGGTACG | 5.58 | 3.16 | -0.011 | 2.58 | -0.283 | 4.8 | 4.75 | 4.34 | 1.46 | 3.28 | 1.83 | 3.41 | 0.176 | -0.496 | 1.93 | 2.54 | 0.213 | – | 0.734 | 4.1
TAGCCTAGCTCATTCAGGGGCCAGTATAGAAAGC | -0.836 | -1 | -1.16 | -0.368 | -0.132 | -1.13 | -0.0519 | -0.988 | -0.46 | -0.823 | -0.101 | -0.269 | -0.969 | -0.592 | -1.77 | -0.527 | -0.788 | -0.603 | -1.25 | -0.199
